# Measurements as given in PubChem BioAssay (NCATS).
# Values joined by “and” are separate entries in the source; they are usually repeats but may differ in a detail not shown here. Identical values can stand only once. Records with an inconclusive call do not appear. A call without a number means that no potency is given here. Some compounds were tested as several samples or in several runs, with calls that do not always agree. Active and inactive are the calls of the source. Unless noted, calls come from the whole dose curve; as a rule, active = well fitted curve in the direction sought with a large enough effect; inconclusive = small, poorly fitted or top-dose-only effect, or another doubt; inactive = no such curve, though single readings can be large; an effect the other way counts as inactive or inconclusive.
# Experiments:
# [1] = Primary qHTS for small molecule stabilizers of the endoplasmic reticulum resident proteome: Secreted ER Calcium Modulated Protein (SERCaMP) assay (AID 1508630)
# Procedure, shortened: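 GLuc-SERCaMP-expressing SH-SY5Y cells, pretreated 16 h with compound, are challenged with thapsigargin to empty ER calcium stores; after 4 h, coelenterazine is added directly to the medium and luminescence is imaged.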
# [2] = A High-Content qHTS Against Drug Library for the Identification of Small Molecules that Inhibit DYT1 Early Onset Primary Dystonia-Associated Cell Pathology (AID 1645839; calls by dose curve; note: potency is the fitted concentration of half-maximal effect)
# Procedure, shortened: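 In this high-content image screen, delE TorsinA mislocalization in inducible Flp-In 293 cells is scored as %pathology, with cell count serving as the counterscreen. Compound exposure lasts 48 h under tetracycline induction in reduced-serum medium.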
# [3] = molecular target: Cytochrome P450 2D6 (Homo sapiens) (UniProt P10635); test: Cytochrome P450 family 2 subfamily D member 6 (CYP2D6) small molecule antagonists: luciferase biochemical (cell-free) qHTS assay (AID 1645840; active = well fitted curve in the direction sought with a large enough effect in the repeat runs; an effect the other way counts as inactive or inconclusive; note: nearly all actives have a fitted effect of over 55% in size; note: potency is the fitted concentration of half-maximal effect)
# Procedure, shortened: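 P450-Glo luminescent screen: recombinant CYP2D6 enzyme–proluciferin substrate mix preincubated with compound 10 min at room temperature, then NADPH regeneration added for 1 h at room temperature. Detection reagent added for 20 min; luciferin light read as relative luminescence units.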
# [4] = molecular target: Cytochrome P450 2C9 (Homo sapiens) (UniProt P11712); test: Cytochrome P450 family 2 subfamily C member 9 (CYP2C9) small molecule antagonists: luciferase biochemical (cell-free) qHTS assay (AID 1645842; active = well fitted curve in the direction sought with a large enough effect in the repeat runs; an effect the other way counts as inactive or inconclusive; note: nearly all actives have a fitted effect of over 55% in size; note: potency is the fitted concentration of half-maximal effect)
# Procedure, shortened: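 Luminescence, after 20 min with luciferin detection reagent, reflected CYP2C9 turnover during a 1 h NADPH-driven reaction at 37C. Enzyme-substrate mix contained 0.4% bovine serum albumin and was preincubated with compound 10 min at room temperature.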
# [5] = Cytotoxicity counterscreen for inhibitors of SARS-CoV-2 cell entry (AID 1645845; calls by dose curve; note: nearly all actives have a fitted effect of over 50% in size)
# Procedure, shortened: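 48 h compound treatment (after 1 h preincubation), HEK293-ACE2 cells, 37 C/5% CO2; ATP luminescence endpoint; normalized to cell wells and media blanks.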
# [6] = Primary qHTS to identify inhibitors of SARS-CoV-2 cell entry (AID 1645846; calls by dose curve; note: nearly all actives have a fitted effect of over 45% in size; note: potency is the fitted concentration of half-maximal effect); conditions: activity change, negative = inhibition: at 57.1 µM (top of the series) unless noted
# Procedure, shortened: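 Inhibition of spike-mediated entry was scored in human ACE2-transfected Expi293F cells. Particles were MLV-pseudotyped with Wuhan-Hu-1 S carrying a 19-aa C-terminal deletion; signal was luciferase after two days, scaled between spike PP and fusion-protein-free PP.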
# [7] = molecular target: Papain (Carica papaya) (UniProt P00784); test: Primary qHTS assay for inhibitors of the protease papain (AID 1645873);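 note: papain turnover of Z-FR-AMC read as the AMC fluorescence gain over 10 min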
# [8] = Primary qHTS for inhibitors of nuclear receptor binding SET domain protein 2 (NSD2) in an isogenic RCH-ACV NSD2 p.E1099K mutant (9B) (AID 1645876); note: nearly all actives have a fitted effect of over 70% in size; note: potency is the fitted concentration of half-maximal effect
# [9] = Primary qHTS for inhibitors of nuclear receptor binding SET domain protein 2 (NSD2) in an RCH-ACV wild type WT cells (2C) (AID 1645877); note: nearly all actives have a fitted effect of over 70% in size; note: potency is the fitted concentration of half-maximal effect
# [10] = molecular target: Cytochrome P450 3A4 (Homo sapiens) (UniProt P08684); test: Cytochrome P450 family 3 subfamily A member 4 (CYP3A4) small molecule antagonists: luciferase qHTS assay (AID 1645841; active = well fitted curve in the direction sought with a large enough effect in the repeat runs; an effect the other way counts as inactive or inconclusive; note: nearly all actives have a fitted effect of over 45% in size)
# Procedure, shortened: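 Luminescent CYP3A4 activity readout: compounds plus enzyme-substrate mix 10 min at room temperature, reaction started with NADPH regenerating system for 1 h, stopped with detection reagent, read after 20 min. Ketoconazole served as control.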
# [11] = molecular target: Catechol O-methyltransferase (Homo sapiens) (UniProt P21964); test: Confirmatory Screen for Target Class Profiling of Small Molecule Inhibitors of Methyltransferases (AID 1745852); conditions: MTase-Glo luminescence, SAH detection, recombinant enzyme; measured here: COMT max response; stronger effect = lower value
# [12] = molecular target: Rap guanine nucleotide exchange factor 3 (Homo sapiens) (UniProt O95398); test: Confirmatory qHTS for antagonist of cAMP-regulated guanine nucleotide exchange factor 3 (EPAC1) (AID 1645880); note: nearly all actives have a fitted effect of over 55% in size
# Procedure, shortened: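 Nucleotide exchange uses 100 nM EPAC1, 250 nM RAP1B-BODIPY-GDP and 50 uM GDP, with compounds in a concentration-titration series. After 5 min at room temperature, fluorescence (480 nm ex/540 nm em) is read every 5 min for 30 min. Data are normalized to control ATA and DMSO.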
# [13] = molecular target: Rap guanine nucleotide exchange factor 3 (Homo sapiens) (UniProt O95398); test: Confirmatory qHTS for agonist of cAMP-regulated guanine nucleotide exchange factor 3 (EPAC1) (AID 1645881);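 note: EPAC1 catalysed release of BODIPY-GDP from Rap1B seen as fluorescence loss; nearly all actives have a fitted effect of over 75% in size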
# [14] = molecular target: Rap guanine nucleotide exchange factor 4 (Homo sapiens) (UniProt Q8WZA2); test: Confirmatory qHTS for agonist of cAMP-regulated guanine nucleotide exchange factor 4 (EPAC2) (AID 1645884);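 note: nucleotide exchange releases bodipy-GDP from Rap1 and this lowers its fluorescence; nearly all actives have a fitted effect of over 65% in size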
# [15] = molecular target: Rap guanine nucleotide exchange factor 4 (Homo sapiens) (UniProt Q8WZA2); test: Confirmatory qHTS for antagonist of cAMP-regulated guanine nucleotide exchange factor 4 (EPAC2) (AID 1645885); note: nearly all actives have a fitted effect of over 25% in size; note: potency is the fitted concentration of half-maximal effect
# [16] = Counterscreen qHTS for small molecule stabilizers of the endoplasmic reticulum resident proteome: GLuc-NoTag assay (AID 1508627); note: potency is the fitted concentration of half-maximal effect;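 for activity change, negative = inhibition: SH-SY5Y cells given compound then 100 nM thapsigargin to empty ER calcium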
# Procedure, shortened: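 Luminescence of Gaussia luciferase secreted into the medium (coelenterazine, 0.07x final, unlysed cells) was the read-out. Human SH-SY5Y neuroblastoma cells constitutively secreting untagged GLuc received compound for 19 h, then 100 nM thapsigargin for 4 h.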
# [17] = Confirmatory qHTS for small molecule stabilizers of the endoplasmic reticulum resident proteome: Secreted ER Calcium Modulated Protein (SERCaMP) assay (AID 1508628); note: potency is the fitted concentration of half-maximal effect; nearly all actives have a fitted effect of over 40% in size
# Procedure, shortened: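 We seeded SH-SY5Y-GLuc-SERCaMP cells, added compounds (three concentrations in the primary run, eleven up to 76.6 uM in confirmation), incubated 16 h, depleted ER calcium with thapsigargin, and read luciferase 4 h later.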
# [18] = Cell Viability qHTS for small molecule stabilizers of the endoplasmic reticulum resident proteome (AID 1508629); conditions: cell viability counter-screen, 100 nM thapsigargin for final 4 h;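 note: potency is the fitted concentration of half-maximal effect; compound exposure about 46 h in total before the viability read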
# Sequence of Rap guanine nucleotide exchange factor 4 (Homo sapiens) (Q8WZA2 whole entry, looked up): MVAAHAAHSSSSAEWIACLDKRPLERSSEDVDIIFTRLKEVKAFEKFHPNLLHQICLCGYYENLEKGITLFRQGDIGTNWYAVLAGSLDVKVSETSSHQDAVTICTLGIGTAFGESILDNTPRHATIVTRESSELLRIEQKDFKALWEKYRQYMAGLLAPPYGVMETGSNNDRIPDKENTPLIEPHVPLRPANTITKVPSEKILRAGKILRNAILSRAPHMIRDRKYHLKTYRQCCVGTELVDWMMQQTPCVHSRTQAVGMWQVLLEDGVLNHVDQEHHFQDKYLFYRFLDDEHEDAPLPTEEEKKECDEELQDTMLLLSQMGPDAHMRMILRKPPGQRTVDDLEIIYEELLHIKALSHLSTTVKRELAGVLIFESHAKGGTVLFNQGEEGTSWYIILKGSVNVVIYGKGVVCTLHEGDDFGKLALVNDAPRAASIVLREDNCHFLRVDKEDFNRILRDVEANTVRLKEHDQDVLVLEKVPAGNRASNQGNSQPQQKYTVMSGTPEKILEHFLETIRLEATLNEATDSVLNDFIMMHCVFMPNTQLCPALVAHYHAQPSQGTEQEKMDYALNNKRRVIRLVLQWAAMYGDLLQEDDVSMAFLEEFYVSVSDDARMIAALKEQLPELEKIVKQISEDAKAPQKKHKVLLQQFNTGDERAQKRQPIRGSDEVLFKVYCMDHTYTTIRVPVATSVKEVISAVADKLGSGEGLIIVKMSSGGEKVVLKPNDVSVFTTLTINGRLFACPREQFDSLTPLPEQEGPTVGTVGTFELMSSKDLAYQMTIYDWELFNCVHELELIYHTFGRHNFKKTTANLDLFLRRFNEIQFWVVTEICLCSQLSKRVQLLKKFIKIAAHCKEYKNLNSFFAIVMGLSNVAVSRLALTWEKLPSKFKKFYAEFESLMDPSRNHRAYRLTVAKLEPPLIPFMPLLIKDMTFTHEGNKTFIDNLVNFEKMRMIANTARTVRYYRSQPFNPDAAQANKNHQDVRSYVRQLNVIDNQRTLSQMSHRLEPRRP
# Sequence of Cytochrome P450 2D6 (Homo sapiens) (P10635 whole entry, looked up): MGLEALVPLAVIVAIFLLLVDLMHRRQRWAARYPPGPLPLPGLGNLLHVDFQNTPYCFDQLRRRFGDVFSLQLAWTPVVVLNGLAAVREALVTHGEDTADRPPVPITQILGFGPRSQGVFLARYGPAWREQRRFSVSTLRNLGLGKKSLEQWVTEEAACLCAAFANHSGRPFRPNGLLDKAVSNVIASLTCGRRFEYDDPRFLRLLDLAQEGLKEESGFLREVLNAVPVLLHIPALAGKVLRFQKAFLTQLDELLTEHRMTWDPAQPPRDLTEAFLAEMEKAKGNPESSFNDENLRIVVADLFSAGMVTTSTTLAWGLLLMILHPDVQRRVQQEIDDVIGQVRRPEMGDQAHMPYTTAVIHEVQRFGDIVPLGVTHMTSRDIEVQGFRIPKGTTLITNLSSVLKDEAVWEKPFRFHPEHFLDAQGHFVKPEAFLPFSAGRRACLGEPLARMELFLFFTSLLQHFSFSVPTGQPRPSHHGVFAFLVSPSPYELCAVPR
# Sequence of Cytochrome P450 3A4 (Homo sapiens) (P08684 whole entry, looked up): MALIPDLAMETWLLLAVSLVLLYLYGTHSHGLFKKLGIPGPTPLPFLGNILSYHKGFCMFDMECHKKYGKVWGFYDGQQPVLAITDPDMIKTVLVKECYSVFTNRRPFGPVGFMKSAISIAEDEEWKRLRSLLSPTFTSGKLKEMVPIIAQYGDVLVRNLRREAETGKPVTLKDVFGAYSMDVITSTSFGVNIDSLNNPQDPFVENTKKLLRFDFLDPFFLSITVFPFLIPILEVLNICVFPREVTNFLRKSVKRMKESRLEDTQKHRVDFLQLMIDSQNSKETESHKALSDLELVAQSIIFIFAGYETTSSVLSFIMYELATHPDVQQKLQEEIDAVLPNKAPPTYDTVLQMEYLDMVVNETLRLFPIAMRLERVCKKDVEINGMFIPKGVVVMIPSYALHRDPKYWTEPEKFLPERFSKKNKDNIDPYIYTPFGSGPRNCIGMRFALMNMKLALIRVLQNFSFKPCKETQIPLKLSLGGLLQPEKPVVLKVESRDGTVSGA
# Sequence of Cytochrome P450 2C9 (Homo sapiens) (P11712 whole entry, looked up): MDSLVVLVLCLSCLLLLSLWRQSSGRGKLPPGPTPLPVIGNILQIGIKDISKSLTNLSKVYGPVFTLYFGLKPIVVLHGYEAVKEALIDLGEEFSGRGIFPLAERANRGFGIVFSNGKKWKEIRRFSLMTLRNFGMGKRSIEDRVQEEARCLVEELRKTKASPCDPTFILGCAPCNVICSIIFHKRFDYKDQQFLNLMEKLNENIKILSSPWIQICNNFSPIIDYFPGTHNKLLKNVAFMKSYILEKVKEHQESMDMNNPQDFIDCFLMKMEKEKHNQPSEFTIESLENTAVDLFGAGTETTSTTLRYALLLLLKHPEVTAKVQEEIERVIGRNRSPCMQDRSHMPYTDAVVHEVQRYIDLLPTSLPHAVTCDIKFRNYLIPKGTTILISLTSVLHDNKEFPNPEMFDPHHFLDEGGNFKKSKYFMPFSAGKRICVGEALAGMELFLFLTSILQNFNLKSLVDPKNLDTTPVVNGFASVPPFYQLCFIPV
# Sequence of Papain (Carica papaya) (P00784 whole entry, looked up, the tested form may be a part): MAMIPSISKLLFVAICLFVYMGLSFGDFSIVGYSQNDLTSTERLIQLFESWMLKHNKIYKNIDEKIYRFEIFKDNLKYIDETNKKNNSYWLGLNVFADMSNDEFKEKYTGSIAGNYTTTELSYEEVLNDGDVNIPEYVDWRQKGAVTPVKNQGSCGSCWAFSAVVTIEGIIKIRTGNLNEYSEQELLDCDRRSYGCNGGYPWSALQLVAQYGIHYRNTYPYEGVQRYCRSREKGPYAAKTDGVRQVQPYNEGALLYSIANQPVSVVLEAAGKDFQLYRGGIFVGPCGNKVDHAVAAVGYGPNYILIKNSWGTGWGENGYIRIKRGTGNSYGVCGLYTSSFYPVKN
# Sequence of Rap guanine nucleotide exchange factor 3 (Homo sapiens) (O95398 whole entry, looked up): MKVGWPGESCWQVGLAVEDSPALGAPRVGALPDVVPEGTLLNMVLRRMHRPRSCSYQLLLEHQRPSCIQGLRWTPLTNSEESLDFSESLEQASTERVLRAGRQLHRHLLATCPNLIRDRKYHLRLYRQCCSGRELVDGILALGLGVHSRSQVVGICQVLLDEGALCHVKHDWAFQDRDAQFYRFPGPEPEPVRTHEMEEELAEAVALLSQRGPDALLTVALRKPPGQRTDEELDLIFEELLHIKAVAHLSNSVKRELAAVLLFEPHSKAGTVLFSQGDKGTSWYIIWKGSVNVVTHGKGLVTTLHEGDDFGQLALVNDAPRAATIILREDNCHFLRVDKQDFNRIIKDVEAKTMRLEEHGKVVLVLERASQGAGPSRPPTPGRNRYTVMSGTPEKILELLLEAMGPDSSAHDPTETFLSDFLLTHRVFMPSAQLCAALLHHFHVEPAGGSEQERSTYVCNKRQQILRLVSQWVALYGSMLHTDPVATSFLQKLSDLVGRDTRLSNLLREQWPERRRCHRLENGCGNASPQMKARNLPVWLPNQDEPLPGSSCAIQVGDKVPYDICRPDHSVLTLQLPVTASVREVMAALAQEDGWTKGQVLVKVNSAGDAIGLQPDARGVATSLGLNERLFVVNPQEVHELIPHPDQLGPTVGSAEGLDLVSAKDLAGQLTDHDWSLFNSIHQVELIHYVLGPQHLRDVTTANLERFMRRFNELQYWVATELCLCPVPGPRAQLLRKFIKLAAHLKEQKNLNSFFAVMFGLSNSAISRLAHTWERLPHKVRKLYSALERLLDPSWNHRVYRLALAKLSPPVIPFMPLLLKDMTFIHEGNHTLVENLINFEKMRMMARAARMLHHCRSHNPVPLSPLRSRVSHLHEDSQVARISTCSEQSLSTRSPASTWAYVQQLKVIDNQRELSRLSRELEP
# Sequence of Catechol O-methyltransferase (Homo sapiens) (P21964 whole entry, looked up): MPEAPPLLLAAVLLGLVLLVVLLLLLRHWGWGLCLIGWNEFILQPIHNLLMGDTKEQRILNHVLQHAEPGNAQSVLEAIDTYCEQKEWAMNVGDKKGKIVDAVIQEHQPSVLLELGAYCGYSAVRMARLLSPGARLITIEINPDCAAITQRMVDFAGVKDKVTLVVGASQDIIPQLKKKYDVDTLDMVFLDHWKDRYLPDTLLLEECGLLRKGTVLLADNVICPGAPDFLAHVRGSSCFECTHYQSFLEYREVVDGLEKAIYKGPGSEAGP
compound,measurement,setting,value
NCC(O)c1ccc(O)cc1 (configuration not stated),outcome,[1],inactive
same,Potency,[2],inactive
same,Potency,[3],inactive
same,Potency,[4],inactive
same,Potency,[5],inactive
same,Potency,[6],inactive
same,Potency,[7],inactive
O=C1CC[C@@]2(O)[C@H]3Cc4ccc(O)c5c4[C@@]2(CCN3CC2CC2)[C@H]1O5,outcome,[1],inactive
same,Potency,[2],inactive
same,Potency,[4],inactive
same,Potency,[5],inactive
same,"activity change, negative = inhibition",[6],-8.92%
same,Potency,[8],inactive
same,Potency,[9],inactive
CN(C)CCc1ccc(O)cc1,outcome,[1],inactive
same,Potency,[2],inactive
same,Potency,[3],inactive
same,Potency,[4],inactive
same,Potency,[8],inactive
same,Potency,[9],inactive
CC1=C2C[C@@H]3[C@@H](CC=C4C[C@@H](O)CC[C@@]43C)[C@@H]2CC[C@]12O[C@H]1C[C@H](C)CN[C@H]1[C@H]2C,outcome,[1],inactive
CN1C(=S)CN=C(c2ccccc2)c2cc(Cl)ccc21,outcome,[1],inactive
same,Potency,[2],inactive
same,Potency,[4],12.3 µM (active)
O=C(O)c1ccc2[nH]cc(CCCCN3CC=C(c4ccccc4)CC3)c2c1,outcome,[1],inactive
same,Potency,[2],inactive
same,Potency,[3],15.5 µM (active)
same,Potency,[4],inactive
same,Potency,[8],inactive
same,Potency,[9],inactive
O=[N+]([O-])c1cc([As](=O)(O)O)ccc1O,outcome,[1],inactive
same,Potency,[2],inactive
same,Potency,[3],inactive
same,outcome,[10],inactive
same,Potency,[4],inactive
same,Potency,[5],inactive
same,"activity change, negative = inhibition",[6],-27.8%
same,Potency,[8],inactive
NN=C(N)N,outcome,[1],inactive
same,Potency,[2],inactive
same,Potency,[3],inactive
same,Potency,[4],inactive
same,Potency,[5],inactive
same,"activity change, negative = inhibition",[6],4.5%
same,Potency,[7],inactive
same,Potency,[8],inactive
same,Potency,[9],inactive
Nc1ccncc1,outcome,[1],inactive
same,Potency,[2],inactive
same,"activity change, negative = inhibition",[6],-28.2% [at 114 µM]
same,Potency,[7],inactive
same,Potency,[8],inactive
same,Potency,[9],inactive
same,activity,[11],0%
CCCN1CCC[C@@H]2Cc3[nH]ncc3C[C@H]21,outcome,[1],inactive
same,Potency,[2],inactive
same,Potency,[3],inactive
same,Potency,[4],inactive
same,Potency,[7],inactive
same,Potency,[8],inactive
same,Potency,[9],inactive
CC[N+](CC)(CC)CC,outcome,[1],inactive
same,Potency,[2],inactive
same,Potency,[3],inactive
same,Potency,[4],inactive
same,Potency,[8],inactive
same,Potency,[9],inactive
same,activity,[11],2.75%
COc1ccc(C(CN(C)C)C2(O)CCCCC2)cc1 (configuration not stated),outcome,[1],inactive
same,Potency,[2],inactive
same,Potency,[4],inactive
same,Potency,[5],inactive
same,Potency,[6],inactive
same,Potency,[7],inactive
same,Potency,[8],inactive
same,Potency,[9],inactive
C[C@]12CC[C@H]3[C@@H](CCC4=CC(=O)CC[C@@H]43)[C@@H]1CC[C@@H]2OC(=O)CCc1ccccc1,outcome,[1],inactive
same,Potency,[2],inactive
same,Potency,[3],inactive
same,outcome,[10],inactive
same,Potency,[4],27.5 µM (active)
same,Potency,[5],inactive
same,"activity change, negative = inhibition",[6],2.01%
same,Potency,[9],inactive
CC(C)=CC1C(C(=O)OCc2cccc(Oc3ccccc3)c2)C1(C)C (configuration not stated),outcome,[1],inactive
same,Potency,[2],inactive
same,Potency,[4],3.89 µM (active)
same,Potency,[5],inactive
same,Potency,[6],inactive
same,Potency,[8],inactive
same,Potency,[9],inactive
same,Potency,[12],inactive
same,outcome,[13],inactive
same,outcome,[14],inactive
same,Potency,[15],inactive
CCN(CC)C(=O)N[C@@H]1C=C2c3cccc4[nH]cc(c34)C[C@@H]2N(C)C1,outcome,[1],inactive
same,Potency,[2],inactive
same,Potency,[5],inactive
same,"activity change, negative = inhibition",[6],3.33%
same,Potency,[8],inactive
CCC(=O)C(CC(C)N(C)C)(c1ccccc1)c1ccccc1 (configuration not stated),Potency,[16],inactive
same,Potency,[17],35.5 µM (active)
same,Potency,[3],0.898 µM (active)
same,Potency,[4],inactive
same,Potency,[8],34.7 µM (active)
same,Potency,[9],30.9 µM (active)
Fc1ccc(C(OCCN2CCN(CCCc3ccccc3)CC2)c2ccc(F)cc2)cc1,Potency,[16],44.7 µM (active)
same,outcome,[1],inactive
same,Potency,[6],17.8 µM (active)
same,Potency,[7],inactive
same,Potency,[8],6.68 µM (active) and 11.8 µM (active)
same,Potency,[9],5.96 µM (active) and 9.34 µM (active)
c1ccc2c(c1)Nc1ccccc1S2,outcome,[1],inactive
same,Potency,[2],inactive
same,Potency,[3],inactive
same,Potency,[4],inactive
same,Potency,[5],inactive
same,Potency,[6],inactive
same,Potency,[8],inactive
same,Potency,[9],inactive
CCN(C(C)=O)c1cccc(-c2ccnc3c(C#N)cnn23)c1,outcome,[1],inactive
same,Potency,[2],inactive
same,Potency,[3],inactive
same,Potency,[8],inactive
CCC(C(N)=O)N1CCCC1=O (configuration not stated),outcome,[1],inactive
same,Potency,[2],inactive
same,Potency,[3],inactive
same,Potency,[4],inactive
same,Potency,[5],inactive
same,"activity change, negative = inhibition",[6],-16.2%
same,Potency,[8],inactive
same,Potency,[9],inactive
C[C@@H]1[C@@H](CC(C[C@H]2O[C@@H]3O[C@]4(C)CC[C@@H]5[C@H](C)CC[C@@H]([C@H]2C)[C@@]35OO4)C[S+](=O)([O-])c2ccc(COC(=O)N(C)C)cc2)O[C@@H]2O[C@]3(C)CC[C@H]4[C@H](C)CC[C@@H]1[C@@]24OO3 (some centres not stated),outcome,[1],inactive
Oc1cc(Cl)ccc1Oc1ccc(Cl)cc1Cl,outcome,[1],inactive
same,Potency,[2],inactive
same,Potency,[3],8.64 µM (active) and 11 µM (active)
same,Potency,[6],25.1 µM (active)
same,Potency,[8],6.24 µM (active)
same,Potency,[9],6.24 µM (active)
same,outcome,[13],inactive
same,Potency,[15],52 µM (active)
C#CCN(C)[C@H](C)Cc1ccccc1,outcome,[1],inactive
same,Potency,[2],inactive
same,Potency,[3],13.8 µM (active)
same,Potency,[4],inactive
same,Potency,[5],inactive
same,Potency,[6],inactive
same,"activity change, negative = inhibition",[6],-14%
same,Potency,[8],inactive
same,Potency,[9],inactive
Oc1cccc2cccnc12,Potency,[18],20 µM (active)
same,outcome,[1],inactive
same,Potency,[2],31.6 µM (active) and inactive
same,Potency,[3],inactive
same,outcome,[10],inactive
same,Potency,[5],inactive
same,"activity change, negative = inhibition",[6],-23.4%
same,Potency,[8],15.4 µM (active) and inactive
same,Potency,[9],34.4 µM (active) and inactive
CCC(COC(=O)c1cc(OC)c(OC)c(OC)c1)(c1ccccc1)N(C)C (configuration not stated),outcome,[1],inactive
same,Potency,[2],inactive
same,Potency,[3],0.389 µM (active)
same,Potency,[4],13.8 µM (active)
same,Potency,[5],inactive
same,Potency,[8],inactive
same,Potency,[9],inactive
Clc1cccc(N2CCNCC2)c1,outcome,[1],inactive
same,Potency,[2],inactive
same,Potency,[3],8.71 µM (active)
same,Potency,[4],inactive
same,Potency,[8],inactive
same,Potency,[9],inactive
